In the supplement of paper PMC4723716 one finds viability index data, which are given here for 35 compounds.

SMILES strings stand for the structures. ± gives the uncertainty stated by the source. In all, about 9,900 compounds were measured (“viability index relative to DMSO control”: median about 1, lowest 2% from about 0.85 on). For the sample, the lowest values were picked, then their nearest neighbours and some compounds at random.

The assay concerns Plasmodium falciparum NF54 stage V gametocytes. In words: viability index relative to DMSO control (fraction); higher = less gametocyte killing. To be noted: 2.5 µM, incubation time: 72 h. An outline of the steps:
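Stage V gametocytes of P. falciparum NF54 were held in serum-free screening medium at 0.75% gametocytemia and 1.25% hematocrit, 10 µl per well of a 1,536-well plate, and exposed to compound at 2.5 µM for 72 hr at 37°C under low oxygen. A 3 µl mix of 2.5 µM MitoTracker Red CMXRos with 0.13% saponin was then added for one to two hours, after which one field per well was imaged and red particles of 20–70 µm2 were counted. The viability index equals this count divided by the plate mean from wells given solvent alone.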

[1] abbreviates: library set: Broad Institute DOS.
The mark [2] stands for this setting: library set: Broad Institute Blood Stage.

Turning to `COc1cccc(C#Cc2ccc([C@H]3[C@@H](C#N)N(C(=O)c4ccccn4)[C@@H]3CO)cc2)c1`, the viability index under setting [1] worked out at 1.098 ± 0.009.

`C[C@H]1CN([C@@H](C)CO)C(=O)c2cc(-c3cccc(C#N)c3)cnc2O[C@@H]1CN(C)C(=O)C1CCOCC1` came in with a viability index under setting [1] of 1.04 ± 0.025.

Under setting [1], `CCC(=O)N1C[C@]2(CCN(CC2)C(=O)Nc2ccccc2F)c2c([nH]c3cc(OC)ccc23)[C@H]1CO` displayed a viability index of 0.9987 ± 0.0051.

Turning to `COc1ccc2c3c([C@H](CO)N(Cc4ccccc4Cl)C[C@]33CCN(CC3)C(=O)CC3CC3)n(C)c2c1`, under setting [1], the viability index stood at 0.922 ± 0.014.

For the compound `C[C@@H]1CCCCO[C@@H](CN(C)CC2CCCCC2)[C@H](C)CN([C@@H](C)CO)C(=O)c2cc(NS(C)(=O)=O)ccc2O1`, the viability index under setting [1] came out at 1.08 ± 0.061.

Regarding `CCc1nc(N2[C@H](C#N)[C@@H](c3ccccc3-c3ccccc3C)[C@@H]2CO)sc1C`, the viability index under setting [1] is 1.07 ± 0.088.

In the case of `COc1ccc2c3c([C@@H](CO)N(C[C@]33CN(C3)C(=O)CC3CC3)C(=O)C3CCCC3)n(C)c2c1`, the viability index under setting [1] turned out to be 0.932 ± 0.021.

As for `CCCC#Cc1ccc2c(c1)O[C@@H](CN(C)Cc1ccccn1)[C@@H](C)CN([C@@H](C)CO)S2(=O)=O`, under setting [1], the viability index was found to be 0.884 ± 0.045.

Under setting [1], `COc1ccccc1-c1ccc2c(c1)[C@@H]1[C@@H](CCN1C(=O)C1CCC1)[C@H](CO)N2` returned a viability index of 0.655 ± 0.025.

Regarding `OC[C@@H]1[C@@H](c2ccc(-c3cccnc3)cc2)[C@@H]2CN(Cc3ccccn3)CCCCN12`, under setting [1], the viability index was 0.737 ± 0.12.

Under setting [1], `C[C@H](CO)N1C[C@H](C)[C@H](CN(C)Cc2ccc(C(=O)Nc3ccccc3N)cc2)OCc2cnnn2CCCC1=O` showed a viability index of 0.953 ± 0.042.

`O=C(C[C@H]1C[C@H]2c3cc(NS(=O)(=O)c4ccc(F)cc4)ccc3O[C@H]2[C@H](CO)O1)N1CCc2ccccc2C1` returned a viability index under setting [1] of 0.861 ± 0.059.

Under setting [1], `C[C@@H]1CN([C@@H](C)CO)C(=O)c2cccc(NS(C)(=O)=O)c2O[C@H]1CN(C)Cc1ccc(-c2ccccc2)cc1` returned a viability index of 1.01 ± 0.029.

`O=C(Nc1cc(F)ccc1F)N1CCCCN2[C@H](C1)[C@H](c1ccc(C3=CCCCC3)cc1)[C@@H]2CO`: under setting [1], the viability index turned out to be 1.04 ± 0.075.

The compound `OC[C@@H]1Nc2ccc(C3=CCCCC3)cc2[C@@H]2[C@H]1CCN2Cc1nccs1` registered a viability index under setting [1] of 1.06 ± 0.059.

In turn, `COc1ccc(cc1)S(=O)(=O)N1C[C@@]2(C1)CN([C@@H](CO)c1c2c2ccc(OC)cc2n1C)C(=O)CN(C)C` displayed a viability index under setting [1] of 0.95 ± 0.059.

`C/C=C/c1ccc([C@@H]2[C@@H]3CN(S(=O)(=O)c4ccccc4F)C[C@H]2N3)cc1` came in with a viability index under setting [1] of 0.904 ± 0.016.

In the case of `O=C(CC1CC1)N1CC2(C1)[C@@H](c1ccccc1)[C@H](CO)N2C(=O)c1ccccn1`, under setting [1], the viability index was determined as 1 ± 0.013.

With `COc1ccc2c3c([nH]c2c1)[C@@H](CO)N(C[C@]31CN(C1)C(=O)NC(C)C)C(=O)C1CCOCC1`, the viability index under setting [1] stood at 1.03 ± 0.045.

`O=C(C[C@@H]1C=C[C@@H](NC(=O)C2CCC2)[C@@H](CO)O1)NC1CCCCC1` yielded a viability index under setting [1] of 1.16 ± 0.096.

`COc1ccc(NC(=O)N2C[C@@]3(C2)CN([C@@H](CO)c2[nH]c4cc(OC)ccc4c32)C(C)=O)cc1` yielded a viability index under setting [1] of 1.01 ± 0.1.

Under setting [1], `COc1cccc(S(=O)(=O)N(C)C[C@H]2OCc3ccccc3-c3c(n(C)c4ccccc34)C(=O)N([C@@H](C)CO)C[C@H]2C)c1` registered a viability index of 0.833 ± 0.059.

The compound `C/C=C/c1ccc([C@H]2[C@@H](CO)N(S(C)(=O)=O)[C@@H]2CN(C(C)=O)C(C)C)cc1` returned a viability index under setting [1] of 0.957 ± 0.06.

For the compound `CO[C@@H](CN(C)C(=O)c1cc(Cl)cc(Cl)c1)[C@@H](C)CN(C(=O)Nc1ccc(F)cc1)[C@@H](C)CO`, the viability index under setting [1] was 1.04 ± 0.018.

Consider `COc1ccc2c3c([C@H](CO)N(C[C@]33CN(C3)C(=O)CC3CC3)C(=O)C3CCCC3)n(C)c2c1`, for which, under setting [1], the viability index was 0.897 ± 0.036.

`COc1ccc2c3c([C@@H](CO)N(C[C@]33CCN(CC3)C(=O)Nc3cccc(F)c3)C(=O)C3CCCC3)n(C)c2c1` showed a viability index under setting [2] of 0.822 ± 0.039.

`COc1cccc(-c2cccc(-c3nc(C(=O)NCc4ccc(Oc5ccccc5)cc4)cc4c3[C@@H](CCO)N(S(=O)C(C)(C)C)C4)c2)c1` (stereo partly drawn) had a viability index under setting [2] of 0.799 ± 0.032.

`COc1ccc(S(=O)(=O)N(C)C[C@@H]2Oc3c(NC(=O)c4nc5ccccc5s4)cccc3C(=O)N([C@@H](C)CO)C[C@H]2C)cc1`: the viability index under setting [1] was found to be 0.979 ± 0.043.

In the case of `NCC[C@H]1CC[C@@H](NC(=O)Cc2ccncc2)[C@H](CO)O1`, the viability index under setting [1] is 1.091 ± 0.0072.

Regarding `COc1ccc(C(=O)Nc2ccc3c(c2)C(=O)N(C)[C@@H]2CC[C@@H](CC(=O)NCC4CC4)O[C@H]2CO3)cc1`, the viability index under setting [1] worked out at 0.932 ± 0.15.

Regarding `COC(=O)C[C@H]1CC[C@@H]2[C@H](COc3ccc(NC(=O)Nc4cccc(C#N)c4)cc3C(=O)N2C)O1`, under setting [1], the viability index is 1.1 ± 0.091.

`C[C@H](CO)N1C[C@H](C)[C@H](CN(C)C(=O)Nc2ccccc2C(F)(F)F)OCc2cnnn2CCCC1=O` registered a viability index under setting [1] of 1.03 ± 0.014.

Under setting [1], `C[C@H]1CN([C@@H](C)CO)C(=O)c2cc(/C=C/c3ccccc3)cnc2O[C@H]1CN(C)S(=O)(=O)c1ccccc1F` displayed a viability index of 1.03 ± 0.12.

Compound `CC(C)NC(=O)N1[C@H](C#N)[C@H](c2ccc(C#CC3CCCCC3)cc2)[C@@H]1CO` registered a viability index under setting [2] of 0.822 ± 0.041.

Consider `C[C@@H]1CN([C@@H](C)CO)C(=O)c2cc(NS(=O)(=O)c3cn(C)cn3)ccc2O[C@H]1CN(C)S(=O)(=O)c1ccc(F)cc1`, for which the viability index under setting [1] was found to be 1.06 ± 0.038.
